High-throughput results (PubChem)
Casp6 inh – blocks human caspase-6 cleavage activity. purified caspase-6, Z-VEID-R110 cleavage fluorescence. 350,000 tested, 0.53% active. AID 686996. inhibition, % at 12.5 µM. P55212;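 active = mean inhibition across replicates at least about 35%, with every replicate also reaching that limit, limit read from the data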;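 also: 0% = median of neutral control wells and 100% = no fluorescence left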
Target sequence (P55212 24-179 limits assumed): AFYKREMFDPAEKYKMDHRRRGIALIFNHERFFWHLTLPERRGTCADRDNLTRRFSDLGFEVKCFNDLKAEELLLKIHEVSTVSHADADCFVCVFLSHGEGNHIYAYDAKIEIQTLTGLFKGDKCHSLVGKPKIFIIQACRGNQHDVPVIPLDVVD
Target sequence (P55212 194-293 limits assumed): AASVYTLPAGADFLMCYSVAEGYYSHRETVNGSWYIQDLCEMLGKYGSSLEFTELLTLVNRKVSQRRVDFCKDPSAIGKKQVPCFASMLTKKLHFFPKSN
SIRT5 block – blocks human SIRT5 desuccinylation of peptide. Q9NXA8. Purified SirT5, succinyl-peptide AMC, trypsin-coupled fluorescence. inhibition, % at 15 µM. 330,000 tested, 1.1% active. AID 652115; in the data active = inhibition above about 15%
Target sequence (Q9NXA8 whole entry, looked up): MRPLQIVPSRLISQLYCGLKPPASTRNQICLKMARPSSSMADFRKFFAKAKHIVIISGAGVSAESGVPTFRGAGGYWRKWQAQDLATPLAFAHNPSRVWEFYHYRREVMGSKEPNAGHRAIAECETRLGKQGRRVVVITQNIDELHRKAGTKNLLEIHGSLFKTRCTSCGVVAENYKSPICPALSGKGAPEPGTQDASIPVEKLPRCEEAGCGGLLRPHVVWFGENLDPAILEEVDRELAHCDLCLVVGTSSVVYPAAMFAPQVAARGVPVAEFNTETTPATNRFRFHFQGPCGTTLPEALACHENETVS
NSD2 HMT inh – blocks human histone methyltransferase NSD2; inhibition, % at 12.5 µM; NSD2 peptide methylation, AlphaScreen, 120 min; 310,000 tested, 0.54% active; O96028; in the data active = inhibition above about 50%
ARNT-TACC3 inh – disruptors of human ARNT/TACC3 interaction. AlphaScreen His-ARNT PAS-B/GST-TACC3 binding, luminescence; TACC3 fragment carries E629A point mutation. inhibition, % at 9.99 µM. 390,000 tested, 0.66% active. AID 623870;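 active = mean inhibition of replicates at least 50% and at least half of replicates each reaching 50%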;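 also: 0% = complete ARNT plus TACC3 wells and 100% = ARNT alone without TACC3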
PfHsp90 yeast 2 – reduces growth (ATP signal) of yeast expressing P. falciparum Hsp90. S. cerevisiae expressing PfHsp90, BacTiter-Glo ATP, 48 h; yeast lacking PDR1 and PDR3 efflux regulators. inhibition, % at 9.4 µM. 310,000 tested, 0.32% active. AID 504621;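 active = every replicate shows inhibition above about 80%, whatever the replicate mean, limit read from the data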;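 also: 0% = DMSO neutral controls and 100% = 20 µM radicicol positive controls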
Numbers without * were called inactive; nt = no result shown; + = active, no number; ! = not confirmed by another sample. A selection: hits, their analogues and other compounds. The true share with any hit is near 2.1%.

SMILES | Casp6 inh | SIRT5 block | NSD2 HMT inh | ARNT-TACC3 inh | PfHsp90 yeast 2
C[C@@H]1CCCCO[C@H](CN(C)C(=O)NC2CCCCC2)[C@H](C)CN([C@H](C)CO)C(=O)c2cc(NC(=O)Nc3ccc(C(F)(F)F)cc3)ccc2O1 | 1 | 2 | nt | 0 | nt
CN1CCN(NC(=O)Nc2ccc(F)cc2)CC1 | 48* | -2 | nt | 0 | 16
COc1ccc2c3c([nH]c2c1)[C@H](CO)N(Cc1ccccc1)CC31CN(C(=O)c2cccnc2)C1 | 3 | 0 | nt | nt | nt
O=C(NC1CC1)c1c(O)c2ccccc2[nH]c1=O | 45* | 1 | 0 | 15 | 29
COc1ccc2c3c([nH]c2c1)[C@H](CO)N(Cc1ccc2c(c1)OCO2)CC31CN(C(=O)Nc2c(C)noc2C)C1 | -1 | -1 | nt | nt | nt
C[C@@H]1CN([C@@H](C)CO)C(=O)c2cc(NC(=O)c3ccccc3)ccc2O[C@@H](C)CCCCO[C@H]1CN(C)S(=O)(=O)c1cccs1 | nt | nt | nt | 3 | nt
O=C(O)/C=C/c1ccc(S(=O)(=O)Nc2ccccc2C(=O)Nc2ccc(F)cc2)cc1 | 4 | 0 | 15 | 47* | 0
C[C@H]1CCCCO[C@H](CN(C)Cc2ccc(C(=O)O)cc2)[C@@H](C)CN([C@@H](C)CO)C(=O)c2cc(NS(=O)(=O)c3ccc(F)cc3)ccc2O1 | 2 | -1 | nt | -12 | nt
C[C@@H]1CCCCO[C@@H](CN(C)Cc2ccc(C(F)(F)F)cc2)[C@@H](C)CN([C@H](C)CO)C(=O)c2cc(NS(=O)(=O)c3ccccc3)ccc2O1 | 15 | 1 | nt | 3 | nt
O=C1CCCC(O)=C1N=Nc1ccc2c(c1)OCO2 | 9 | 10 | 1 | 7 | -3
Cc1ccc(C(=O)Nc2ccccn2)cc1S(=O)(=O)N1CCOCC1 | -133 | -5 | -1 | 3 | -2
CCN(c1ccccc1)S(=O)(=O)c1ccc(OC)c(NC(=O)Cc2ccc(F)cc2)c1 | -2 | 61* | 25 | -4 | 18
O=C(CCCN1C(=O)/C(=C\c2ccco2)SC1=S)Nc1ccc2ccccc2c1 | 8 | 14 | 1 | 7 | -21
C[C@@H]1CN([C@H](C)CO)C(=O)c2cc(NS(=O)(=O)c3cn(C)cn3)ccc2O[C@H]1CN(C)CC1CCCCC1 | 2 | 17* | nt | -13 | nt
S=C(N/N=C/c1ccc(Br)cc1)N1CCCCC1 | 0 | -4 | 1 | 38* | 13
C[C@@H]1CN([C@H](C)CO)S(=O)(=O)c2ccc(C#CC(C)(C)O)cc2O[C@H]1CN(C)C | 1 | -3 | nt | -2 | nt
O=C(C[C@@H]1CC[C@@H]2[C@H](COC[C@H](O)CN2CCc2ccccc2)O1)N1CCC(Cc2ccccc2)CC1 | 0 | 5 | nt | -4 | nt
O=C(c1ccc2c(c1)OCO2)N1CC(=O)N2[C@@H](CO)[C@H](c3ccc(C#Cc4ccccc4)cc3)[C@@H]2C1 | 3 | 0 | nt | nt | nt
C[C@H](CO)N1C[C@H](C)[C@@H](CN(C)C(=O)c2ccncc2)OCc2cnnn2CCCC1=O | 39*! | 1 | nt | -4 | nt
O=C(CN1C(=O)COc2ccccc21)NNC(=O)Nc1ccccc1F | 4 | 26* | 11 | -2 | -7
C[C@@H]1CN([C@@H](C)CO)C(=O)Cc2cc(NS(=O)(=O)c3ccccc3)ccc2O[C@H]1CN(C)CC1CCCCC1 | 2 | 19* | nt | 25 | nt
CC(C)NC(=O)N1[C@@H](CO)[C@@H](c2ccccc2)C12CN(Cc1ccc(F)cc1)C2 | 0 | 1 | nt | nt | nt
COc1ccc(O)c(/C=N/NC(=S)Nc2cccnc2)c1 | 0 | -6 | -12 | 67* | -10
CO[C@H]1CN(C)C(=O)c2cccc(C#N)c2OC[C@H]2O[C@H](CC[C@@H]2OC)CCN(C)C(=O)[C@H]1C | -15 | 21* | nt | -26 | nt
CC(C)NC(=O)N(C)C[C@H]1Oc2cc(C#CC3CC3)ccc2S(=O)(=O)N([C@@H](C)CO)C[C@H]1C | 1 | 1 | nt | 3 | nt
SMILES | Casp6 inh | SIRT5 block | NSD2 HMT inh | ARNT-TACC3 inh | PfHsp90 yeast 2
COc1ccc(S(=O)(=O)Nc2ccc3c(c2)CC(=O)N([C@@H](C)CO)C[C@H](C)[C@@H](CN(C)CC2CCCCC2)O3)cc1 | 1 | 16* | nt | -3 | nt
O=C1CC(N2CCN(c3nc4ccccc4s3)CC2)C(=O)N1Cc1cccs1 (centres undefined) | nt | nt | 0 | -5 | 105*
COC(=O)C1=CN(Cc2ccc(OC)cc2)C=C(C(=O)OC)C1c1cc(OC)c(OC)c(OC)c1 | nt | nt | -27 | + | 4
CCCCC(=O)NNC(=O)c1c(O)c2ccccc2[nH]c1=O | 0 | 16* | -6 | 6 | 3
CN(C)C(=O)c1cccc(-c2ccccc2[C@H]2[C@@H](C#N)N(C(=O)C3CC3)[C@@H]2CO)c1 | 2 | 29* | nt | nt | nt
c1cnc2c(SCc3ccc(-c4nnco4)cc3)cccc2c1 | nt | nt | 1 | 59* | -14
C[C@@H]1C=CCCO[C@]12C(=O)N(Cc1ccccc1C(F)(F)F)c1ccccc12 | -3 | 18* | nt | nt | nt
Cc1ccc(-n2cc(CN3CCN(Cc4nccn4C)CC3)c(-c3ccc(F)cc3)n2)cc1 | -23 | 112* | 1 | 17 | 33
COc1ccccc1CN(C)C[C@@H]1OCc2ccccc2-c2c(n(C)c3ccccc23)C(=O)N([C@H](C)CO)C[C@@H]1C | 1 | 0 | nt | nt | nt
CCc1ccc2[nH]c(=O)c(C3C(C#N)=C(N)Oc4c3ccc3cccnc43)cc2c1 (centres undefined) | nt | nt | 2 | 48* | -11
N[C@@H](CO)c1nnc([C@H](Cc2ccc(O)cc2)NC(=O)C2CCNCC2)o1 | -10 | 28* | nt | 3 | 19
CCCCCNC(=O)C(c1cc2ccccc2o1)n1c(=O)c(-c2ccccc2)nc2ccccc21 (centres undefined) | -3 | 19* | nt | nt | nt
CN1CCN(CCCN(Cc2cccs2)C(=S)Nc2ccc(Cl)cc2)CC1 | -1 | -3 | 3 | 8 | nt
Cc1ccccc1-c1ccc(C2[C@@H]3CN(Cc4cccnc4)C[C@H]2N3)cc1 (some centres undefined) | 1 | -2 | nt | nt | nt
Cc1ccc(S(=O)(=O)CC(=O)Nc2ccc3nc(C)sc3c2)cc1 | 2 | 24* | 7 | 3 | 10
Cc1ccc(S(=O)(=O)N2CCN(C(=O)/C=C/c3ccco3)CC2)cc1 | 9 | -2 | -4 | 3 | -7
O=C(CCS(=O)(=O)c1ccc(Br)cc1)NCc1ccc(F)cc1 | 70* | -2 | 3 | -3 | -5
Cc1cc(N2CCN(c3cccc(C)c3C)CC2)nc(-c2ccccc2)n1 | nt | nt | 1 | 2 | 135*
CN(C(=O)CSc1nc(-c2ccccc2)c(-c2ccccc2)o1)C1CCS(=O)(=O)C1 (centres undefined) | -2 | -3 | 1 | 2 | -16
C[C@@H]1CN([C@@H](C)CO)C(=O)c2cc(NS(=O)(=O)c3cccs3)ccc2O[C@@H](C)CCCCO[C@H]1CN(C)C(=O)Cc1ccccc1 | -4 | -5 | nt | -2 | nt
CCC(=O)NC(c1ccccc1OC)c1ccc2cccnc2c1O (centres undefined) | nt | nt | -6 | 33 | -94
